Data published in the supplement of paper PMC3545927.
The other results are listed elsewhere or left out. The true hit rate is not given.

Target: furin, P09958
Test: furin cleavage Z-score vs untreated control; higher = more cleavage, active = 3.5 or more, inactive = 1 or less, 8 variable residues between constant flanks
Method in brief: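 In 50 mM HEPES pH 7.5 with CaCl2 and NaCl, purified furin was incubated with bead-anchored 8-mer peptide–cDNA fusions at 1:10 enzyme:substrate in 0.01 ml. Incubation times were 7.5, 15 and 30 min. DNA set free by cleavage was adapter-tagged by PCR and sequenced, with read counts taken as abundance. Log counts relative to furin-free reactions, after lowess adjustment and median absolute deviation scaling, form the cleavage Z-score.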

furin, P09958, sequence (P09958 whole entry): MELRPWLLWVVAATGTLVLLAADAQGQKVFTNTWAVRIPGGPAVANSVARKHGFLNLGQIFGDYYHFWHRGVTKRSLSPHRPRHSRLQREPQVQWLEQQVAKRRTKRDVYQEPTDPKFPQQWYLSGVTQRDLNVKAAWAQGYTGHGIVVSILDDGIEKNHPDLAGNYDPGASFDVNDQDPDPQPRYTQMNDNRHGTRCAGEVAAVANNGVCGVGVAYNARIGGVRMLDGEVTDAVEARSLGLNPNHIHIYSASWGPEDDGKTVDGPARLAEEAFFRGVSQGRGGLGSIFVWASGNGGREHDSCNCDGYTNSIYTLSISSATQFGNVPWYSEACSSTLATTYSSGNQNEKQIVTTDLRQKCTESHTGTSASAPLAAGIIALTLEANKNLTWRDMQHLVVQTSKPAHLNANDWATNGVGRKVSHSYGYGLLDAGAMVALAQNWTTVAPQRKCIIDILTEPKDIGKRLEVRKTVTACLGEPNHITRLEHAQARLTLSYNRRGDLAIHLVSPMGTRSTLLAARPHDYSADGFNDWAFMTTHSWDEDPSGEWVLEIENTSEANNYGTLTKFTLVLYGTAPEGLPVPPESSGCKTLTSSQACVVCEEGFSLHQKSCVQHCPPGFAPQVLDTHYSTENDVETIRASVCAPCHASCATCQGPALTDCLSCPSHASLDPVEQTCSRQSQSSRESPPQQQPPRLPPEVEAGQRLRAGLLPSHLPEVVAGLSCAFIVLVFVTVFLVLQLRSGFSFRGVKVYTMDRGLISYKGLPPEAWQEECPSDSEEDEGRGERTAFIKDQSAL

Sequence	furin cleavage Z-score (7.5 min)	furin cleavage Z-score (15 min)	furin cleavage Z-score (30 min)
CASTPCSAHVAGNASASA [HC2570]	0.366 (inactive)	0.384 (inactive)	0.66 (inactive)
CASGSWLRDIAGNASASA [HC1147]	-1.83 (inactive)	-1.36 (inactive)	0.113 (inactive)
CAVDFIPVENAGNASASA [HC757]	-0.627 (inactive)	-0.626 (inactive)	-2 (inactive)
CAVTVRWKRGAGNASASA [FS-313]	10.9 (active)	12.2 (active)	8.51 (active)
CAMWERYCRGAGNASASA [FS-1377]	1.18	1.38	0.416 (inactive)
CAHCSRSKRPAGNASASA [FS-790]	0.521 (inactive)	0.407 (inactive)	-1.15 (inactive)
CAQQSRSKRGAGNASASA [FS-286]	7.44 (active)	8.25 (active)	7.09 (active)
CAVLQRSKRGAGNASASA [FS-1177]	10.8 (active)	9.33 (active)	7.91 (active)
CAPNSPSKRGAGNASASA [FS-474]	0.58 (inactive)	-0.142 (inactive)	0.811 (inactive)
CAIRMYVGGVAGNASASA [HC475]	-0.513 (inactive)	-1.17 (inactive)	-0.0738 (inactive)
CAWHYPPKPCAGNASASA [HC404]	2.21	0.243 (inactive)	-0.391 (inactive)
CADSSVLCECAGNASASA [HC917]	-0.488 (inactive)	0.33 (inactive)	-0.601 (inactive)
CAEVVTATWVAGNASASA [HC141]	0.437 (inactive)	0.0461 (inactive)	-0.276 (inactive)
CAETWKKPDYAGNASASA [HC1310]	-0.221 (inactive)	-1.55 (inactive)	-1.15 (inactive)
CAVVCCSMKYAGNASASA [HC2074]	0.109 (inactive)	0.25 (inactive)	0.72 (inactive)
CAVVACSMSYAGNASASA [HC2023]	1.53	0.103 (inactive)	1.35
CASKGRIRRRAGNASASA [FS-1081]	8.99 (active)	8.1 (active)	8.52 (active)
CASRGRRRRRAGNASASA [FS-302]	4.34 (active)	2.4	4.26 (active)
CASRSRRRRRAGNASASA [FS-1490]	8.08 (active)	8.87 (active)	7.6 (active)
CACVTQTVDFAGNASASA [HC889]	0.399 (inactive)	-1.73 (inactive)	0.371 (inactive)
CAIPPLNVRGAGNASASA [HC591]	-2.18 (inactive)	-0.0771 (inactive)	-0.417 (inactive)
CARTPRGLDDAGNASASA [FS-3110]	5.13 (active)	6.18 (active)	6 (active)
CARTRRLLWAAGNASASA [FS-2097]	-0.0202 (inactive)	0.591 (inactive)	-0.328 (inactive)
CARTRRLLDKAGNASASA [FS-2834]	-0.433 (inactive)	-1.53 (inactive)	-0.417 (inactive)
CARTRRHLHDAGNASASA [FS-2615]	7.74 (active)	9.2 (active)	8.75 (active)

Sequence	furin cleavage Z-score (7.5 min)	furin cleavage Z-score (15 min)	furin cleavage Z-score (30 min)
CARTRRALSDAGNASASA [FS-3173]	7.04 (active)	8.87 (active)	6.82 (active)
CARTPRPGEQAGNASASA [FS-2832]	-0.162 (inactive)	-0.138 (inactive)	-0.877 (inactive)
CAITPRCLVDAGNASASA [HC462]	-0.371 (inactive)	-0.729 (inactive)	-2.3 (inactive)
CAESTLSTALAGNASASA [HC1329]	-0.324 (inactive)	0.0602 (inactive)	1.27
CAEVPCHRPDAGNASASA [HC2411]	-1.49 (inactive)	-0.692 (inactive)	0.135 (inactive)
CADTGYPKRSAGNASASA [FS-1587]	0.338 (inactive)	-0.532 (inactive)	2.06
CAHNGLRDLAAGNASASA [HC641]	-0.235 (inactive)	0.0336 (inactive)	0.434 (inactive)
CAILSRKKRSAGNASASA [FS-598]	13.1 (active)	11 (active)	8.58 (active)
CAHNGRKKRSAGNASASA [FS-794]	12.6 (active)	13.4 (active)	9.77 (active)
CAASSSKKRSAGNASASA [FS-1310]	1.7	1.89	0.28 (inactive)
CAEVPCHFPSAGNASASA [HC2367]	0.277 (inactive)	-0.0294 (inactive)	0.605 (inactive)
CATPTVATRDAGNASASA [HC282]	-1.53 (inactive)	0.0271 (inactive)	-0.971 (inactive)
CAEVVTSRWVAGNASASA [HC2213]	0.434 (inactive)	-0.178 (inactive)	1.55
CAVLTRSRRDAGNASASA [FS-573]	15.8 (active)	16 (active)	10.2 (active)
CAEAWRSRRDAGNASASA [FS-761]	5 (active)	6.16 (active)	5.62 (active)
CAQPSSSRRDAGNASASA [FS-1251]	-0.0806 (inactive)	-1.03 (inactive)	-1.19 (inactive)
CAEVVTSTWDAGNASASA [HC2251]	-0.232 (inactive)	-0.217 (inactive)	-0.0353 (inactive)
CATPKRSRRDAGNASASA [FS-202]	10.5 (active)	10.4 (active)	6.86 (active)
CALHSRPQRLAGNASASA [FS-939]	0.578 (inactive)	1.4	1.43
CALHSRNKRLAGNASASA [FS-607]	7.17 (active)	9.47 (active)	6.69 (active)
CAKPARVSKDAGNASASA [FS-259]	-0.289 (inactive)	-0.617 (inactive)	-0.0479 (inactive)
CAGPIRRKRLAGNASASA [FS-1526]	11.1 (active)	11.4 (active)	9.25 (active)
CAKPARRKRLAGNASASA [FS-44]	8.86 (active)	9.53 (active)	10.1 (active)
CAWHSRRKRLAGNASASA [FS-210]	9.83 (active)	11.7 (active)	10.6 (active)
CAGPQRQKKLAGNASASA [FS-1202]	-0.669 (inactive)	-1.47 (inactive)	-0.377 (inactive)
